High-throughput results: PubChem BioAssay, Broad Institute
Many of the other results were omitted from the sample, so hits are more common in it than they were.
IDE exosite FP: insulin-degrading enzyme (human) exo-site inhibition; purified IDE, FL-6b probe fluorescence polarization; active compounds read low; z-score at 20 µM; 17,000 compounds, 6.3% hits;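 active = z-score of -3 or lower, meaning strong loss of probe binding signal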;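 note: His-tagged human IDE residues 42-1019 made in E. coli with 30 nM FL-6b probe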
Target sequence (P14735 42-1019 limits assumed): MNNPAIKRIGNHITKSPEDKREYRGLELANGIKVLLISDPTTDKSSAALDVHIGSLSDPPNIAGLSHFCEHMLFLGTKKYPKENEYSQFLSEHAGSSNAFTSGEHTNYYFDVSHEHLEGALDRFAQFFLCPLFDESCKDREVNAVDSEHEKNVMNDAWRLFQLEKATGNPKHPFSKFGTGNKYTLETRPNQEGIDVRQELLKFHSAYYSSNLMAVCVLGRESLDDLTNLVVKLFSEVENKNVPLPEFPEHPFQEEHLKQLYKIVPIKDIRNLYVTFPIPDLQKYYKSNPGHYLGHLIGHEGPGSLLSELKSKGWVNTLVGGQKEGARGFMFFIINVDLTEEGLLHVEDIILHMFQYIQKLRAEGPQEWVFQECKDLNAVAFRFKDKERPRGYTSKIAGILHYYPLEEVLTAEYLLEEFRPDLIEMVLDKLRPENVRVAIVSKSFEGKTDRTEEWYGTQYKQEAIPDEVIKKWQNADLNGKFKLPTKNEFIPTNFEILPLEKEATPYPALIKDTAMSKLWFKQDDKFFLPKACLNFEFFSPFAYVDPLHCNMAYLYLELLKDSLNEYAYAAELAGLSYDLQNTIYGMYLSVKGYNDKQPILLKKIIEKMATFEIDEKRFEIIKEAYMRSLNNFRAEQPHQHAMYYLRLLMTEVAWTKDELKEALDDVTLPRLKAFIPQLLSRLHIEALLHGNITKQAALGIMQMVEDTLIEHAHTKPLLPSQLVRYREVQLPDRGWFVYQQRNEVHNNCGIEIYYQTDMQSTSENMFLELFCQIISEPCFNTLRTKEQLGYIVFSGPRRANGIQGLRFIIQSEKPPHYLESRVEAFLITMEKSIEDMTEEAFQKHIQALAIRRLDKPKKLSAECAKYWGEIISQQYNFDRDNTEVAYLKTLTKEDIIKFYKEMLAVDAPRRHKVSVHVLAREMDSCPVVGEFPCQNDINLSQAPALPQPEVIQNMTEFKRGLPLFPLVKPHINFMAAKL
Each line names hits and unclear results; the compound was inactive in the other large screens; ! = repeats disagree.

CC(C)N(C[C@@H]1N[C@@H](CO)[C@@H]1c1ccccc1)S(=O)(=O)c1ccccc1	none
CCC(=O)N1CCCCN2[C@@H](CO)[C@@H](c3ccc(-c4cccc(C#N)c4)cc3)[C@@H]2C1	none
Cn1cnc(S(=O)(=O)N[C@@H]2CC[C@H](CC(=O)NCC3CCCCC3)O[C@@H]2CO)c1	none
O=C(c1ccccc1F)N1CC(=O)N2[C@H](CO)[C@H](c3ccc(C#Cc4ccccc4)cc3)[C@@H]2C1	none
N#C[C@@H]1[C@H](c2ccc(C#Cc3ccc(F)cc3)cc2)[C@@H](CO)N1C(=O)C1CCCC1	none
CCCN(C)C[C@H]1OCc2ccccc2-c2ccccc2C(=O)N([C@@H](C)CO)C[C@H]1C	none
Cc1ccccc1-c1ccc([C@H]2[C@@H](CO)N3CCCCN(CC4CC4)C[C@@H]23)cc1	IDE exosite FP -3.5
CCCC#Cc1ccc([C@H]2[C@H]3CN(C(=O)c4ccc(F)cc4)CC(=O)N3[C@H]2CO)cc1	none
O=C(C1CCOCC1)N1CC(=O)N2[C@H](C1)[C@@H](c1ccc(C#Cc3cccc(F)c3)cc1)[C@@H]2CO	IDE exosite FP -9.4
CO[C@@H]1CN(C)C(=O)c2cc(NC(=O)Nc3ccc4c(c3)OCO4)ccc2OC[C@@H](C)N(C(C)=O)C[C@H]1C	none
CN(C)CC(=O)N1[C@@H](C#N)[C@@H](c2ccc(-c3ccc(C(=O)N(C)C)cc3)cc2)[C@@H]1CO	none
COc1ccc(S(=O)(=O)Nc2ccc3c(c2)[C@H]2C[C@H](CC(=O)N(C)C)O[C@H](CO)[C@H]2O3)cc1	none
COc1ccc(C#Cc2ccc([C@@H]3[C@H](CO)N4CCCCN(C(=O)Nc5ccccc5)C[C@@H]34)cc2)cc1	none
CCC(=O)N1CC2(CCN(C(=O)Nc3c(C)noc3C)CC2)c2c([nH]c3cc(OC)ccc23)[C@H]1CO	none
COc1cccc(NC(=O)N2CC(=O)N3[C@H](CO)[C@@H](c4ccc(Br)cc4)[C@H]3C2)c1	none
Cc1ccc(-c2ccc([C@@H]3[C@@H](CO)N4C(=O)CN(C(=O)Nc5cccc(F)c5)C[C@H]34)cc2)cc1	none
CC(C)NC(=O)N1[C@H](CO)[C@@H](c2ccccc2)C12CN(Cc1cc(F)cc(F)c1)C2	none
CCC(=O)N1CCCCN2[C@@H](CO)[C@@H](c3ccc(-c4ccc(F)cc4)cc3)[C@@H]2C1	none
COc1ccccc1C#Cc1ccc([C@@H]2[C@H](C#N)N(C(=O)C3CCCCC3)[C@H]2CO)cc1	IDE exosite FP -6.62
O=C(NC[C@H]1[C@@H](c2ccccc2)[C@@H](CO)N1CC1CCCC1)c1cccnc1	none
O=C(CN1CCOCC1)N1CCCCN2[C@H](C1)[C@@H](c1ccc(-c3ccccc3F)cc1)[C@@H]2CO	none
COc1ccccc1-c1ccc([C@H]2[C@H](C#N)N(C(=O)CN(C)C)[C@H]2CO)cc1	IDE exosite FP -14.1
COc1ccc(C#Cc2ccc([C@H]3[C@H](CO)N4C(=O)CN(C(=O)NC(C)C)C[C@@H]34)cc2)cc1	none
C/C=C/c1ccc([C@@H]2[C@H](CO)N[C@H]2CNC(=O)c2ccccc2F)cc1	none
COc1cccc(C(=O)Nc2ccc3c(c2)C(=O)N(C)[C@@H]2CC[C@@H](CC(=O)N[C@H](C)c4ccccc4)O[C@H]2CO3)c1	none
COc1ccccc1-c1ccccc1[C@H]1[C@@H](C#N)N(C(=O)CN(C)C)[C@H]1CO	none
CC(=O)N1CCCCN2[C@H](C1)[C@@H](c1ccc(Br)cc1)[C@@H]2CO	none
Cc1ccccc1-c1ccc(C2[C@H]3CNC[C@@H]2N3Cc2ccc3c(c2)OCO3)cc1 (stereo not given in full)	none
CO[C@H]1CN(C)C(=O)c2cc(NS(C)(=O)=O)ccc2OC[C@H](C)N(C(=O)C2CCOCC2)C[C@H]1C	none
CCC(=O)N1[C@H](CO)[C@H]2c3ccccc3N(C(=O)c3cnccn3)C[C@H]21	none
CCCNC(=O)N1CC(=O)N2[C@@H](CO)[C@H](c3ccc(C#Cc4ccccc4)cc3)[C@@H]2C1	IDE exosite FP -11
O=C(Cc1ccccc1)N1CC(=O)N2[C@H](C1)[C@H](c1ccc(C#CCc3ccccc3)cc1)[C@@H]2CO	IDE exosite FP -3.58
